Measured values as given in PubChem BioAssay (NCI).
This is part of a sample that, as a whole, favours compounds with a hit. Of some 83,000 tested, about 20% had one in any assay.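 Values shown are percent growth following 48 h exposure of cells in 96-well plates to a single concentration of compound; below 10 was considered active.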 Values without a mark were called inactive. Activity calls are given as the source filed them.

What was measured:
Test in all cases: NCI-60 one-dose screen, 48 h (100 = growth as untreated, 0 = no growth, -100 = all killed)
Settings in all cases: 10 µM unless noted
RPMI-8226 leukemia = tested on: RPMI-8226 leukemia
OVCAR-8 ovarian = tested on: OVCAR-8 ovarian
OVCAR-5 ovarian = tested on: OVCAR-5 ovarian
OVCAR-4 ovarian = tested on: OVCAR-4 ovarian
SK-OV-3 ovarian = tested on: SK-OV-3 ovarian
IGROV1 ovarian = tested on: IGROV1 ovarian
OVCAR-3 ovarian = tested on: OVCAR-3 ovarian
HS 578T breast = tested on: HS 578T breast
NCI/ADR-RES ovarian = tested on: NCI/ADR-RES ovarian
SR leukemia = tested on: SR leukemia

SMILES	growth (RPMI-8226 leukemia)	growth (OVCAR-8 ovarian)	growth (OVCAR-5 ovarian)	growth (OVCAR-4 ovarian)	growth (SK-OV-3 ovarian) [%]	growth (IGROV1 ovarian)	growth (OVCAR-3 ovarian)	growth (HS 578T breast) [%]	growth (NCI/ADR-RES ovarian)	growth (SR leukemia)
CC(=O)Oc1cccc(S(=O)(=O)n2cc(C(=O)C(=O)Nc3ccncc3)c3ccccc32)c1	65.2%	89.7%	90.8%	78%	92.5	84.7%	101%	98.5	80.2%	–
CC1(C)C(=O)/C(=C\c2ccc(C(F)(F)F)cc2)C[C@]2(C)[C@H]3CC[C@@H]4[C@H]5[C@H](C(=O)/C=C/c6ccc(C(F)(F)F)cc6)CC[C@]5(CO)CC[C@@]4(C)[C@]3(C)CC[C@@H]12	88.6%	79.6%	107%	96.6%	110	92.4%	97%	95.8	99.1%	–
COc1ccc(S(=O)(=O)NCCCNc2nccc(-n3ccc4cccnc43)n2)cc1	–	92.7%	100%	81.5%	119	103%	98.8%	92.3	91.1%	90.7%
O=Nc1c(-c2cccc([N+](=O)[O-])c2)nc2ncccn12	-30.7% (active)	81.1%	93.5%	86.5%	101	40.5%	44.9%	107	97.5%	–
O=S(=O)(NCCCNc1nccc(-n2ccc3cccnc32)n1)c1ccc(Br)cc1	–	103%	107%	–	113	108%	112%	103	101%	112%
Cc1cc(C)n(-c2nnc3n2N=C(c2ccc(-c4ccccc4)cc2)CS3)n1	37.2%	52.5%	83.8%	74.7%	56.8	69.6%	15.6%	49.2	35%	–
O=C(O)/C=C/C(=O)c1ccc(Cl)cc1	115%	95.9%	115%	116%	107	114%	105%	119	109%	–
N=C(N)c1ccc(-c2ccc(-c3cncc4ccccc34)s2)cc1F	–	-51.6% (active)	-94.7% (active)	-78.6% (active)	–	-87.5% (active)	-91.6% (active)	88.9	1.93% (active)	-3.96% (active)
Fc1ccc(CNCCNc2ncnc3c2cnn3-c2ccccc2)cc1	84.6%	88%	98.6%	97.4%	94.6	94.2%	109%	92.1	95.8%	–
CN(C[C@H]1Cc2c(cccc2N2CCN(c3ncccn3)CC2)CN1)[C@H]1CCCc2cccnc21	27.1%	30%	52.8%	52.9%	39.5	37.1%	34%	73.1	9.46% (active)	–
COc1ccc(-c2ccc(-c3ccc(-c4ccc(C(=N)N)cc4)s3)s2)cc1OC	–	101%	-12.2% (active)	-53.2% (active)	–	15.7%	-64.9% (active)	89.6	84%	6.75% (active)
C=C(C)[C@@H]1C[C@H](O)Cc2cc(F)ccc2N1	74.8%	96.5%	85.5%	108%	102	108%	111%	96.8	93.6%	–
COc1ccc(Nc2[nH]n3c(=O)cc(C)nc3c2C(N)=O)c(OC)c1	102%	97.4%	113%	99.2%	88.3	107%	106%	99.2	103%	–
Cc1ccc(S(=O)(=O)NCCNc2nccc(-c3c(-c4ccc(O)cc4)nc4sccn34)n2)cc1	85.9%	89.3%	135%	102%	107	97.1%	110%	106	97.8%	–
COc1ccc(C2C=C(c3ccc(Cl)cc3)N=C3SC=C(C)N32)c(Br)c1 (configuration not stated)	14.9%	18.6%	67%	48.1%	35.3	46.1%	10.8%	56.3	33.2%	–
